Bioassay records from PubChem BioAssay.
This is a sample that favours compounds with a hit; in the whole collection about 13% have one here.
G9a inh: qHTS Assay for Inhibitors of Histone Lysine Methyltransferase G9a | Histone-lysine N-methyltransferase EHMT2 (Homo sapiens), Q96KQ7 | G9a H3K9 monomethylation, AlphaScreen, 2 h | Potency, µM (series often up to 102 µM), without a hit: top-dose activity, negative = inhibition, most hits filed as inhibitors | 350,000 compounds, 8.8% hits | AID 504332, 2011; further: potency means the concentration at half of the fitted maximal effect; on the % scale 0 is the no-effect control and ±100 the full control effect; nearly all actives have a fitted effect of over 75% in size
Target sequence (Q96KQ7 913-1193 limits assumed): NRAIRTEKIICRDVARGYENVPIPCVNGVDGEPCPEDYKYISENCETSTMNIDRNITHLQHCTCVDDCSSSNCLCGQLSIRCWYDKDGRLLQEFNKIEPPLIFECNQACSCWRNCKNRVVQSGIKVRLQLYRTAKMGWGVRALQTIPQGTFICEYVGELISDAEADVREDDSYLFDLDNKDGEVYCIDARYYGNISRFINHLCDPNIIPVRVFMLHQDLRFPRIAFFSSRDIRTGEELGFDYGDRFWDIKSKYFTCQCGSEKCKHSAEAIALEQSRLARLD
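Readings reflect AlphaScreen signal from monomethyl-H3K9 antibody detection. HMT at 20 nM; substrate b-H3K9 500 nM; cofactor SAM 20 uM; 2 h RT reaction; compounds tested as titrations in qHTS with 15 min preincubation.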
KDM4E inh: qHTS Assay for Inhibitors of Human Jumonji Domain Containing 2E (JMJD2E); Lysine-specific demethylase 4E (Homo sapiens), B2RXH2; JMJD2E catalytic domain, FDH-coupled NADH fluorescence (FDH is formaldehyde dehydrogenase); Potency, µM (top dose mostly 57.1 µM), for inactives: at the top dose activity change, negative = inhibition, actives largely listed as inhibitors; 230,000 compounds, 1.6% hits; AID 2147, 2009; active means well fitted inhibition curve with a large enough effect, not every such curve was filed as active; inconclusive means small, poorly fitted or top-dose-only effect, or another doubt; inactive means no such curve, though single readings can be large or run the other way;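 further: potency means the concentration at half of the fitted maximal effect; 0% = wells with enzyme and -100% = buffer wells without enzyme; nearly all actives have a fitted effect of over 50% in size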
Lamin A splicing: qHTS Assay for Modulators of Lamin A Splicing; Potency, µM (top dose mostly 46.1 µM), for inactives: top-dose ratio change, negative = inhibition, actives largely listed as inhibitors; 200,000 compounds, 0.01% hits; HeLa LMNA splicing GFP/RFP minigene ratio, 48 h; AID 1487, 2009; active means well fitted inhibition curve with a large enough effect in the signal ratio, with a control signal flat, not every such curve was filed as active; inconclusive means small, poorly fitted or top-dose-only effect, or effect the other way, or a change in a side signal; the % refers to the signal ratio; further: potency means the concentration at half of the fitted maximal effect; on the % scale 0 is the no-effect control and ±100 the full control effect
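S3 HeLa cells stably expressing lamin A-EGFP splicing minigene plus DsRed2, 600 cells/well, 48 h compound exposure at 37C. Laser-scanning cytometry; analysed as GFP (500-530 nm)/RFP (575-640 nm) total intensity ratio; 0.5% DMSO vehicle.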
Sfp PPTase inh: qHTS Assay for Inhibitors of Bacillus subtilis Sfp phosphopantetheinyl transferase (PPTase); Biochemical Sfp PPTase activity, qHTS; 310,000 compounds, 3.5% hits; Potency, µM, inactives show largest response in the series, negative = inhibition, usual class: inhibitors; AID 1490, 2009;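 further: the enzyme is Sfp with the accession as filed and its product quenches rhodamine fluorescence; potency means the concentration at half of the fitted maximal effect; 0% = enzyme reaction without inhibitor and -100% = no enzyme wells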
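Fluorescence-quenching assay: 15 nM Sfp-PPTase preincubated 15 min at room temperature with compound, then 5 uM rhodamine-CoA and 12.5 uM BHQ-2-labelled YbbR peptide added. Fluorescence (ex 525/em 598 nm) read at start and after 30 min; difference gives rate.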
ALDH1A1 block: qHTS Assay for Inhibitors of Aldehyde Dehydrogenase 1 (ALDH1A1); Purified ALDH1A1, NADH fluorescence, propionaldehyde substrate; Potency, µM (titrated, usually from 75.3 µM), for the others: top-dose activity, negative = inhibition, actives largely listed as inhibitors; AID 1030, 2008; 220,000 compounds, 7.3% hits; Aldehyde dehydrogenase 1A1 (Homo sapiens), P00352; active means well fitted inhibition curve with a large enough effect, not every such curve was filed as active; inconclusive means small, poorly fitted or top-dose-only effect, or another doubt; inactive means no such curve, though single readings can be large or run the other way;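 further: potency means the concentration at half of the fitted maximal effect; plate controls were no enzyme wells and a reference inhibitor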
Target sequence (P00352 whole entry, looked up): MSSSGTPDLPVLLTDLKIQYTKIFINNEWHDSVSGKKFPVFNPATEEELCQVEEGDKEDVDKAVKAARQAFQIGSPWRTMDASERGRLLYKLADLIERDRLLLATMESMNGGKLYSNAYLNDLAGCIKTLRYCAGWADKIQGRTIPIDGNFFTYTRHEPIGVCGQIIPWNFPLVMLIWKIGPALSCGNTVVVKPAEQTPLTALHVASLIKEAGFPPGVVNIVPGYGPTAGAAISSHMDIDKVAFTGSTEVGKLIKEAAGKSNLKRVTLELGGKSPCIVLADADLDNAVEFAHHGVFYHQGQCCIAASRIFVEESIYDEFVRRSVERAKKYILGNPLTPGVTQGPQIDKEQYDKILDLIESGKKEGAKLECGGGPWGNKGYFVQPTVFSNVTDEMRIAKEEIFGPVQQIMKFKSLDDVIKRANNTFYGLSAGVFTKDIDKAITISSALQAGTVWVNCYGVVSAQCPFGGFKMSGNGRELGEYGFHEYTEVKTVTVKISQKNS
miR-21 act: qHTS Assay for Modulators of miRNAs and/orActivators of miR-21 | Potency, µM (titrated, usually from 38.3 µM), without a hit: at the top dose activity change, positive = activation, hits mostly activators | HeLa miR-21 FLuc reporter, luciferase, 48 h | 340,000 tested, under 10 active;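 further: % of control where 0% means no effect; miR-21 action dims this reporter so a rising signal means less miR-21 action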
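HeLa miR-21-FLuc reporter line, endogenous miR-21; 2000 cells/well in DMEM/10% FBS; compound titration up to ~40uM final, 48 h, 37 degree Celsius; luciferase detection reagent, 15 min lysis, CCD luminescence.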
* hit, by the source's call; ? = inconclusive; · = not tested or not shown; [ ] = dose if it differs, or a comment. Unless noted, the call rests on the fitted dose curve; in most records, active means well fitted curve in the direction sought with a large enough effect; inconclusive means small, poorly fitted or top-dose-only effect, or another doubt; inactive means no such curve, though single readings can be large; an effect the other way counts as inactive or inconclusive.

SMILES | G9a inh | KDM4E inh | Lamin A splicing | Sfp PPTase inh | ALDH1A1 block | miR-21 act
CCN(C(=O)Cn1c(C(=O)OC)cc2sc(Cl)cc21)c1cccc(C)c1 | 7%[59 µM] | · | · | · | · | 0%
CCc1ccc(-n2c(=O)c3ccccc3n3c(=S)[nH]nc23)cc1 | 1.4µM* | · | · | 45µM* | · | -2%
COc1ccc(N2CCN(C(CNS(=O)(=O)c3ccccc3)c3ccccc3)CC2)cc1 (stereo not drawn) | 14µM* | · | · | 3% | · | 0%
Cc1ccc(NC(=O)c2ccc(C(=O)c3ccccc3)cc2)nc1 | -9% | · | · | · | · | ·
CCn1ccnc1[C@@H]1C[C@H]2CN(c3ccccc3OC)C(=O)[C@]23CCCN13 | 28% | -13% | 20%[46 µM] | 2% | 3% | -1%
O=C(N/N=C/c1ccc(F)cc1)c1ccccc1 | 12% | 3% | 10%[46 µM] | 7% | 8% | -38%
CCCSc1nc2cc(C)c(C)cc2n1CC(C)O (stereo not drawn) | 11µM* | 2% | ? | -28% | -3% | -36%
O=C(O)c1ccc(CSc2nc3ccc(N4C(=O)C5C6C=CC(C6)C5C4=O)cc3s2)cc1 (stereo not drawn) | -40%[59 µM] | 4% | 12% | -25% | 28µM* | -3%
O=C(c1ccc2nc(-c3ccco3)c(-c3ccco3)nc2c1)N1CCN(c2ncccn2)CC1 | 35µM* | ? | 17% | 14µM* | ? | 10%
CCOC(=O)c1c(-c2ccccc2)csc1NC(=O)c1cc(-c2cccc(Cl)c2)on1 | 8.9µM* | · | · | · | · | 1%
COc1ccccc1N(C)S(=O)(=O)c1ccc(C)c(C(=O)N2CCCCCC2)c1 | -44% | · | · | · | · | ·
CCc1cccc(NC(=O)CN2C(=O)COc3ccc(S(=O)(=O)Nc4ccccc4)cc32)c1 | 1%[59 µM] | · | · | · | · | 18%
Fc1ccc(-c2cc3ncc4c(n3n2)-c2cc(Cl)ccc2OC4)cc1 | 33%[59 µM] | · | · | · | · | -13%
Cc1ccc2onc(CNC(=O)Nc3cc(F)ccc3F)c2c1 | -19%[59 µM] | · | · | · | · | 6%
CCC(C)c1ccccc1N1CC(C(=O)NCCCn2nc(C)cc2C)CC1=O (stereo not drawn) | 14%[2.33 µM] | · | · | · | · | ·
COC(=O)c1ccc(CSc2n[nH]c(=S)s2)o1 | 1.1µM* | ? | -2% | -27% | 3.5µM* | -10%
Cc1ccc(C2=NS(=O)(=O)N(C)C(C(=O)NCc3ccc4c(c3)OCO4)=C2)cc1 | ? | · | · | -1% | · | 2%
CC1=C(C(=O)Nc2ccccc2)C(c2ccncc2)C(C#N)=C(SCC(=O)NC(C)C)N1 (stereo not drawn) | 11µM* | 1% | 18% | ? | ? | -6%
O=C1OC(c2ccc(Cl)cc2)=N/C1=C\C=C\c1ccco1 | 14µM* | -25% | 5%[46 µM] | 45µM* | ? | -1%
S=c1nc(-c2cccc(Cl)c2)[nH][nH]1 | 1.6µM* | ? | · | ? | ? | -10%
CCOC(=O)c1cccc(-c2ccc(C=O)o2)c1 | -29%[59 µM] | 5% | -13% | ? | -2% | -49%
CCc1cc(-c2n[nH]c(=S)n2N)n(C)n1 | 10µM* | -7% | 8% | 40µM* | 7% | -1%
COc1ccc(N2C(=O)CC(NNc3ncc(Cl)cc3Cl)C2=O)cc1 (stereo not drawn) | ? | -13% | -6%[9.22 µM] | 50µM* | ? | 4%
CCCSC1=C(C#N)C(c2cccs2)C(C(=O)Nc2ccccc2)=C(C)N1 (stereo not drawn) | ? | -2% | -9% | -3% | ? | 12%
Cc1cc(C)nc(NS(=O)(=O)c2ccc(NC(=O)c3ccc4c(c3)OCO4)cc2)n1 | 4% | -3% | 5% | 3% | 25µM* | -25%
SMILES | G9a inh | KDM4E inh | Lamin A splicing | Sfp PPTase inh | ALDH1A1 block | miR-21 act
NC(=O)c1c(NC(=O)c2cccnc2)sc2c1CCCC2 | 12%[59 µM] | -4% | · | -7% | ? | -32%
O=C(Nc1ccc2nc(-c3ccco3)c(-c3ccco3)nc2c1)N1CCN(c2ccccn2)CC1 | 2.5µM* | 5% | -30% | 20µM* | 8% | 4%
Cc1ccc(S(=O)(=O)NCCc2nnc(SCc3cccnc3)n2C)cc1 | 0% | · | · | 6% | · | 13%
Cc1cc(-c2n[nH]c(=S)n2Cc2ccco2)nn1C | 8.9µM* | 9% | -3% | -7% | -12% | -10%
CCOc1cc(CN2CCCCC2)ccc1OC | -5%[59 µM] | -2% | 2% | 7% | 0% | -2%
O=C(CCN1CCN(c2ccccc2)CC1)N/N=C/c1ccc(O)c(O)c1O | 8.9µM* | -6% | · | 8.9µM* | 4µM* | -2%
CCOc1ccc(NC(=O)C2CCN(c3nnc(C)c4c(C)n(-c5ccccc5)nc34)CC2)cc1 | -6%[59 µM] | · | · | · | · | 2%
CC1CCCN(S(=O)(=O)c2ccc(NC(=O)CN3C(=O)NC(C)(c4ccccc4)C3=O)cc2)C1 (stereo not drawn) | 56µM* | · | · | · | · | ·
O=C(OCc1nnc(-c2cccs2)o1)C1=NN(c2ccccc2)C(=O)CC1 | -3%[59 µM] | · | · | · | · | ·
CCOC(=O)c1c(C)n(-c2ccccc2)c2ccc(OC(=O)c3cccc(OC)c3OC)cc12 | -15%[59 µM] | · | · | · | · | -18%
Cc1ccc(N(CCC(=O)O)S(=O)(=O)c2ccccc2)cc1 | 10%[59 µM] | 4% | -3% | 22% | 8% | -2%
COCCn1c(-c2ccc(OC)cc2)cnc1SCC(=O)Nc1cccc2ccccc12 | 35µM* | 20% | -8% | 6% | ? | -9%
Cc1cc(C)nc(SCc2nnc(SCC(=O)Nc3ccccc3C)n2Cc2ccco2)n1 | ? | 3% | 4% | 50µM* | 3% | -2%
Cc1ccc(-c2nn3c(C)nnc3s2)cc1NC(=O)c1ccc(OC(C)C)cc1 | ? | 8% | 1% | ? | 13µM* | 12%
CC(C)C1Cc2c(sc3c2c(=O)n(-c2ccccc2)c2n[nH]c(=S)n32)CO1 (stereo not drawn) | 1.3µM* | 0% | · | -13% | · | -5%
COc1cc(C2Nc3ccccc3C(=O)N2c2ccccc2OC)ccc1O (stereo not drawn) | -54%[2.33 µM] | ? | 8% | -10% | ? | -13%
Cc1ccc2c(c1)/C(=N/OC(=O)c1ccc(F)cc1)CCS2 | 92%[59 µM] | -2% | -11% | -27% | 3% | -2%
COc1ccc(-c2noc(CN3CCCC(OCc4ccccn4)C3)n2)cc1 (stereo not drawn) | 50µM* | -7% | · | 5% | · | -3%
Cc1cc2c(cc1NC(=O)c1ccccc1C)n(C)c(=O)c(=O)n2C | -5%[59 µM] | · | -14%[46 µM] | · | · | 3%
CC1CCCN(S(=O)(=O)c2ccc(C(=O)NC(C)c3ccccc3)cc2)C1 (stereo not drawn) | 18µM* | · | · | · | · | ·
